# The list is not random: actives were taken first. Their share in the collection is about 2.9%.
# SMARCA2 act: SMARCA2 function activation, primary screen. MG213 cells, MMTV-luciferase reporter, dexamethasone, overnight. activation, % at 9.1 µM. 1% of 370,000 active; in the data active = activation above about 7.8%
# GAA850 FXN act: frataxin GAA850 promoter activation. HEK293 lucGAA850 FXN promoter luciferase reporter, 24 h; percent of 10 µM SAHA response. activation, % at 6 µM. 0.56% of 360,000 active. AID 540364;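 active = activation above the average of all compounds screened plus 3 SD, cutoff fixed separately per campaign, cut at about 7.5% in these data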
# FAS TE block: blocks the thioesterase domain of human fatty acid synthase; P49327; recombinant FAS-TE, OMFH fluorogenic substrate, fluorescence endpoint; inhibition, % at 15 µM; 0.67% of 360,000 active; AID 602261;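 active = compounds whose normalised, plate-corrected inhibition of enzyme fluorescence in the single-dose primary screen is 50% or more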
# proKLK7 act: proKLK7 (human) activation, primary screen; purified proKLK7, EDANS-DABCYL substrate fluorescence; 100% is mature enzyme control, 0% vehicle; 0.9% of 370,000 active; activation, % at 7 µM;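 active = activation above the mean of all tested compounds plus 3 SD, computed per campaign excluding outliers beyond control limits, cut at about 13% in these data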
# Target sequence (P49862 whole entry, looked up): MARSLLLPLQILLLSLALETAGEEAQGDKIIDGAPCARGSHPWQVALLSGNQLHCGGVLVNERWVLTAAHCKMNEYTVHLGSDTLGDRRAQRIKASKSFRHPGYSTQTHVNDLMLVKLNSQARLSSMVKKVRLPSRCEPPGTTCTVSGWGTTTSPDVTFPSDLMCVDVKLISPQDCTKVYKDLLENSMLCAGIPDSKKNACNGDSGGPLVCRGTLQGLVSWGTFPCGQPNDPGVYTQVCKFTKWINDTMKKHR
# SMARCA2 conf: SMARCA2 activation, confirmation screen; activation, % at 9.1 µM; 30% of 3,500 active; MG213 cells, MMTV-luciferase with dexamethasone, luminescence, overnight; MG213 cells expressing E1A, Rb sequestered; DMSO wells 0%, reference activator 100%; shares compounds with SMARCA2 act;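 active = activation above its plate's cutoff, the mean activation of tested wells plus 3 SD, cut at about 7.9% in these data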
# GAL4-VP16 Luc: activates GAL4-VP16 luciferase, flagging SMARCA2 activator hits; HEK293 GAL4-VP16 pG5luc reporter, luciferase luminescence; scaled: DMSO wells 0%, SAHA wells 100%; shares compounds with SMARCA2 act; 41% of 3,500 active; activation, % at 9.1 µM; AID 686939;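 active = activation above the solvent-only control well mean plus 3 SD, averaged across control plates, cut at about 5.2% in these data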
# Hits are given with their value; i = inactive; nt = no result shown.
SMILES,SMARCA2 act,GAA850 FXN act,FAS TE block,proKLK7 act,SMARCA2 conf,GAL4-VP16 Luc
COc1ccc(NC(=O)/C=C/c2ccc(OC)c(OC)c2)cn1,i,i,i,i,nt,nt
O=C(Nc1ccc2c(c1)OCO2)c1cccs1,10,i,i,i,12,9.6
CCOC(=O)[C@H]1[C@H]2COc3ccc(Cl)cc3[C@@H]2N2C(=O)c3cc(OC)ccc3NC(=O)[C@@]12C,i,i,i,i,nt,nt
O=C1C=C(C2CCCCC2)C(=O)c2ccccc21,i,i,i,i,nt,nt
Cc1cc(N/N=C\c2ccccc2)nc(-c2ccccc2O)n1,13,i,i,i,i,i
Cc1ccc(-c2cc(C(=O)N/N=C/c3ccco3)n[nH]2)s1,i,i,i,i,nt,nt
Cn1c(N)c(C(=O)/C=C/c2ccccc2)c(=O)[nH]c1=O,12,i,i,i,i,9.4
CCC(C)(C)c1nnc(NC(=O)C2CCN(C(=O)c3ccco3)CC2)s1,i,i,i,i,nt,nt
O=Cc1ccc2noc(-c3ccc(Cl)cc3)c2c1,17,i,i,i,11,i
O=c1oc2ccc(Br)cc2cc1-c1nc2ccccc2o1,i,i,i,i,nt,nt
Cc1ccc(S(=O)(=O)Nc2cc(C(=O)O)ccc2N2CCC(C)CC2)cc1C,i,nt,nt,i,nt,nt
Brc1ccc(-c2nnc(-c3ccccc3Br)o2)cc1,8.4,i,i,i,i,12.6
CCOc1cc(/C=C2\CN(CC)C/C(=C\c3ccc(O)c(OCC)c3)C2=O)ccc1O,10,i,i,i,i,i
COc1ccc2oc3ccc(OC)cc3c(=O)c2c1,i,i,i,i,nt,nt
Cn1cccc1C(=O)NCC1COc2ccccc2O1 (centres undefined),11.3,i,i,i,10.0,7.1
NC(=O)Cc1nc(-c2ccc(Br)cc2)cs1,i,i,i,i,nt,nt
c1ccc(COc2ccc(OCCCN3CCCC3)cc2)cc1,8.7,i,i,i,i,9.8
COCCn1c(C)cc(C(=O)COC(=O)c2ccc([N+](=O)[O-])o2)c1C,i,i,i,i,nt,nt
COc1ccc([C@H]2CC(=O)C=C(c3ccc(Cl)c(C(F)(F)F)c3)C2)cc1OC,i,i,i,i,nt,nt
Cc1ccc(C(=O)CC(C(=O)O)n2ccc(C)n2)cc1 (centres undefined),8.2,i,i,i,i,i
Cc1cc(C)nc(NC(=O)c2c(C(=O)O)noc2C)n1,i,i,i,i,nt,nt
CCc1nc(C)cc2c1sc1ccccc12,10.0,i,i,i,11,i
COc1cc(S(=O)(=O)NCc2ccccc2Cl)ccc1-n1cnnn1,i,i,i,i,nt,nt
CC(=O)NC(=O)COC(=O)c1ccc2ncsc2c1,i,i,i,i,nt,nt
c1ccc2c(c1)COc1c3cc4c(cc3nn1-2)OCO4,9.5,i,i,i,15,11
SMILES,SMARCA2 act,GAA850 FXN act,FAS TE block,proKLK7 act,SMARCA2 conf,GAL4-VP16 Luc
O=S(=O)(NCc1ccc2c(c1)OCO2)c1cccc(F)c1,i,i,i,i,nt,nt
COc1cccc(NC(=O)Nc2nnc(N3C(C)CCCC3C)s2)c1 (centres undefined),i,i,i,i,nt,nt
COc1ccc(C2N(c3cc(Cl)ccc3OC)C(=O)C3CCCN32)c(OC)c1 (centres undefined),9.5,i,i,i,i,i
CC(=O)c1sc2nc(C)c3c(c2c1N)CCCC3,i,i,i,i,nt,nt
Cc1ccc(S(=O)(=O)N(C)C)cc1NC(=O)COC(=O)CNC(=O)C12CC3CC(CC(C3)C1)C2,i,i,i,i,nt,nt
COc1cccc(C(=O)NC(=O)Nc2cc(C)on2)c1,8.4,i,i,i,i,8.7
COCCCn1c(=N)c(C(=O)NCc2ccc3c(c2)OCO3)cc2c(=O)n3cccc(C)c3nc21,i,i,i,i,nt,nt
COc1cc(F)ccc1-c1csc(C(NC(C)=O)c2cccc(F)c2)n1 (centres undefined),10.1,i,i,i,i,i
O=C1NC(=Nc2ccc3ccccc3c2)S/C1=C/c1ccco1,10,i,i,i,i,i
Cc1ccc(C(=O)NCCSc2ccc(Cl)cc2)cc1[N+](=O)[O-],i,i,i,i,nt,nt
Cc1ccc(C(=O)/C=C2\NCC(C)NC2=O)cc1 (centres undefined),i,i,i,i,nt,nt
CSc1ccccc1NC(=O)c1ccc(C)o1,i,i,i,i,nt,nt
CS(=O)(=O)c1ccc2nc(NC(=O)Nc3ccccc3F)sc2c1,i,i,i,i,nt,nt
O=C(NC1CC1)c1scc2c1OCCO2,8.2,i,i,i,i,i
COc1ccc(OCC(O)CN2CCC(CN3C(=O)c4cccc5cccc(c45)C3=O)CC2)cc1 (centres undefined),11,i,i,i,i,i
c1cc2ccc3ccc(-n4cnnn4)c4ccc(c1)c2c34,8.7,i,i,i,i,i
CC(=O)Nc1ccc(-c2c(C)cc3oc(=O)cc(-c4ccccc4)c3c2C)cc1,9.2,i,i,i,i,i
NC(=O)c1ncn([C@@H]2O[C@H](CNCc3cc(Br)ccc3OCc3ccccc3)[C@@H](O)[C@H]2O)n1,16,i,i,i,i,i
O=C(N/N=C/C(Br)=C\c1ccccc1)c1ccco1,9.4,i,i,i,i,17
O=C(CCn1c(=O)sc2ccccc21)NCCN1CCOCC1,i,i,i,i,nt,nt
Cc1ccc(C(=O)NCCCc2ccccc2)c(Cl)c1,i,i,i,i,nt,nt
Cc1nn(C)cc1/C=N/NC(=O)c1ccco1,9.1,i,i,i,i,i
CCc1nc2ccc(C(=O)NCCc3ccccn3)cn2c1N(CC)CCOC,i,i,i,i,nt,nt
CC(=O)NCCC(=O)Nc1nc2ccc(Oc3ccccc3)cc2s1,11,i,i,i,i,8.7
CN1CCN(C(=S)c2cn(Cc3ccc(Br)cc3)c3ccccc23)CC1,i,i,i,i,nt,nt
SMILES,SMARCA2 act,GAA850 FXN act,FAS TE block,proKLK7 act,SMARCA2 conf,GAL4-VP16 Luc
COC(=O)COc1ccc2c(c1)O/C(=C\c1ccco1)C2=O,i,i,i,i,nt,nt
COc1ccccc1N1CCN(CC(O)COc2ccc3c(C)cc(=O)oc3c2)CC1 (centres undefined),i,i,i,i,nt,nt
Cc1c(C(=O)OCC(=O)Nc2ccccc2OC(F)F)cccc1[N+](=O)[O-],i,i,i,i,nt,nt
CCCOc1ccc(C(=O)NNC(=S)NC(=O)c2cccs2)cc1,13.0,i,i,i,i,i
Cc1ccccc1CCN(C(=O)CN1C(=O)c2ccccc2S1(=O)=O)C(C(=O)NCC1CCCO1)c1ccncc1 (centres undefined),9.0,i,i,i,i,i
Cc1nnc(SCC(=O)NNC(=O)c2ccccc2)n1-c1ccccc1,i,i,i,i,nt,nt
Cc1ccc(CNS(=O)(=O)c2ccc3c(c2)n(C)c(=O)c(=O)n3C)cc1,i,i,i,i,nt,nt
COc1ccccc1NC(=O)c1ccc(Br)o1,i,i,i,i,nt,nt
COc1ccc(NC(=O)c2cc([N+](=O)[O-])ccc2NC(=O)CNCc2ccccn2)c(OC)c1,13,i,i,i,i,i
